Results from PubChem BioAssay (NCATS).
Records with an inconclusive call do not appear. Activity calls are given as the source filed them. The call rests on the fitted dose curve; in most records, active means well fitted cell-killing curve with a large enough effect; inconclusive means small, poorly fitted or top-dose-only effect, or effect the other way; inactive means flat fitted curve, though single readings scatter.
On the % scale 0 is the no-effect control and ±100 the full control effect.

Each molecule was assayed on HeLa (assay: Primary qHTS to identify gynecologic anti-cancer compounds using libraries of approved drugs and bioactive compounds (AID 1345084; further: nearly all actives have a fitted effect of over 55% in size)). Details: Gynecologic cancer cell panel viability, ATPlite luminescence, 48 h; series mostly up to 57.5 µM; activity change, negative = cytotoxicity: at the top concentration.
How it was run: (§1)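 Cells, 1,000 per well, were allowed to settle for 16 h at 37 C before compound addition. Five concentrations were tested for 48 h, and viability was read by ATPlite luminescence after 15 min at room temperature.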
For `C=C(CO)C12OC1C1(C)C(=CC2=O)C(O)C(O)CC1C` (stereo unspecified), the “activity change, negative = cytotoxicity” value was 15.3% (inactive).
In the case of `O=C(CCc1ccccc1)N1CCC(O)(Cn2cnc3cc(Cl)ccc3c2=O)CC1`, the “activity change, negative = cytotoxicity” value was -1.01% (inactive).
For `C=CC(C)(O)CC[C@H]1C(=C)CCC2[C@](C)(C(=O)O)CCC[C@@]21C` (stereo partly specified), the “activity change, negative = cytotoxicity” value was -13.1% [at 38.5 µM] (inactive).
For `C=C1[C@H](OC(C)=O)[C@H]2[C@@H](OC(C)=O)[C@](C)(OC(C)=O)C[C@]2(OC(C)=O)C(=O)[C@H](C)/C=C/C(C)(C)C(=O)[C@H](OC(=O)C(C)CC)[C@H]1OC(C)=O` (stereo partly specified), the “activity change, negative = cytotoxicity” value was -3.61% [at 25.3 µM] (inactive).
`C=C(C(=O)O)C1CCC2(C)CCC(O)C(C)(O)C2C1` (stereo unspecified) was tested, and the “activity change, negative = cytotoxicity” value was 0.745% (inactive).
In the case of `C[C@@H]1O[C@@H](OC[C@H]2O[C@@H](OC(CCCCc3ccc(O)cc3)CCc3ccc(O)cc3)[C@H](O)[C@@H](O)[C@@H]2O)[C@H](O)[C@H](O)[C@H]1O` (stereo partly specified), the “activity change, negative = cytotoxicity” value was 5.23% [at 25.3 µM] (inactive).
For `COC(=O)c1ccc(OC(CO)C(O)c2ccc(O)c(OC)c2)c(OC)c1` (stereo unspecified), the “activity change, negative = cytotoxicity” value was -6.91% [at 38.5 µM] (inactive).
For `C/C1=C\C[C@]2(C)C(=O)C(O)=C([C@H](C)CO)[C@H]2C/C=C(\C)[C@@H](O)CC/C(C)=C/CC1`, the “activity change, negative = cytotoxicity” value was 1.27% [at 38.5 µM] (inactive).
For `C=C(C)C1CCC2(C(=O)O)CCC3(C(=O)O)C(CCC4C5(C)CCC(O)C(C)(C(=O)O)C5CCC43C)C12` (stereo unspecified), the “activity change, negative = cytotoxicity” value was 8.65% [at 25.3 µM] (inactive).
`O=C(Nc1ccccc1-c1cn2c(CN3CCNCC3)csc2n1)c1ccc2ccccc2n1` was tested, and the “activity change, negative = cytotoxicity” value was 8.42% (inactive).
In the case of `COc1c2c(c(CO)c3c1C(=O)OC3)OC1(C)CCC3(O)C(C)(C)OC(=O)CCC3(C)C1C2` (stereo unspecified), the “activity change, negative = cytotoxicity” value was -9.29% [at 25.3 µM] (inactive).
With `CC(C)C(N)C(=O)OCCOCn1cnc2c(=O)[nH]c(N)nc21` (stereo unspecified) the “activity change, negative = cytotoxicity” value was 9.5% (inactive).
For `O=C(Nc1ccc(S(=O)(=O)Nc2nccs2)cc1)C(c1ccccc1)c1ccccc1`, the “activity change, negative = cytotoxicity” value was 2.54% (inactive).
For `CN=C(N)NCCCCC/C=C(/C)CC(C)C1OC(=O)C(C)C(O)/C=C/C(C)C(O)CC(O)C(C)C(O)CCC(C)C(O)CC2(O)OC(CC(OC(=O)CC(=O)O)CC(O)CC(O)C(C)C(O)/C(C)=C/CCC1C)CC(O)C2O` (stereo unspecified), the activity change, negative = cytotoxicity was 3.51% [at 11.6 µM] (inactive).
For `CCOCCn1nc(CC)c2nc(N3CCC(C(=O)O)CC3)nc(Nc3cc(C)ccn3)c21`, the “activity change, negative = cytotoxicity” value was -0.0558% (inactive).
In the case of `CC1OC(OC2C(CO)OC(OCC3OC(OC(=O)C45CCC(C)(C)CC4C4=CCC6C7(C)CCC(OC8OC(CO)C(O)C(OC9OC(CO)C(O)C(O)C9O)C8O)C(C)(C)C7CCC6(C)C4(C)CC5)C(O)C(O)C3O)C(O)C2O)C(O)C(O)C1OC1OC(CO)C(O)C(O)C1O` (stereo unspecified), the activity change, negative = cytotoxicity was 3.66% [at 6.55 µM] (inactive).
For `O=c1[nH]ccc2cc(OC3CCNCC3)ccc12`, the “activity change, negative = cytotoxicity” value was -10.6% (inactive).

The molecules below were run on Hek293T in the same assay as above. Details: Gynecologic cancer cell panel viability, ATPlite luminescence, 48 h, control line for the selectivity index; series mostly up to 57.5 µM; activity change, negative = cytotoxicity: at the top concentration.
How it was run: as §1
In the case of `CC(=O)C12OC(C)(C)OC1CC1C3CCC4=CC(=O)C=CC4(C)C3(F)C(O)CC12C` (stereo unspecified), the “activity change, negative = cytotoxicity” value was -3.06% (inactive).
For `COC(=O)C1=CO[C@@H](O[C@@H]2O[C@H](CO[C@@H]3O[C@H](COC(=O)/C=C/c4cc(OC)c(O)c(OC)c4)[C@@H](O)[C@H](O)[C@H]3O)[C@@H](O)[C@H](O)[C@H]2O)[C@@H]2C(CO)=CC[C@H]12`, the “activity change, negative = cytotoxicity” value was 4.77% [at 25.3 µM] (inactive).
With `CC1=C2C3OC(=O)C(C)C3(O)CCC2(C)CCC1O` (stereo unspecified) the “activity change, negative = cytotoxicity” value was -4.25% (inactive).
In the case of `COc1ccccc1Oc1ccc(N(Cc2cccnc2)S(=O)(=O)CC(F)(F)F)cc1`, the “activity change, negative = cytotoxicity” value was 19.7% (inactive).
In the case of `O=C(/C=C/c1ccc(O)cc1)N[C@@H](Cc1ccc(O)cc1)C(=O)O`, the “activity change, negative = cytotoxicity” value was -2.72% [at 38.5 µM] (inactive).
For `CC1=C(C)C(=O)OC(C(C)C2CCC3C4C5OC5C5(O)CC(OC6OC(CO)C(OC7OC(C)C(O)C(O)C7O)C(O)C6O)CC(O)C5(C)C4CCC23C)C1` (stereo unspecified), the “activity change, negative = cytotoxicity” value was 11.2% [at 25.3 µM] (inactive).
`C=C[C@H]1CN2CC[C@H]1C[C@@H]2C(O)c1ccnc2ccc(OC)cc12` (stereo partly specified) was tested, and the “activity change, negative = cytotoxicity” value was -0.251% [at 38.5 µM] (inactive).
`C=C[C@H]1C(O[C@@H]2O[C@H](CO)[C@@H](O)[C@H](O)[C@H]2O)OC=C2C(=O)N3CCc4c([nH]c5ccccc45)C3CC21` (stereo partly specified) was tested, and the “activity change, negative = cytotoxicity” value was -3.04% [at 25.3 µM] (inactive).
With `O=C(O)/C=C/c1ccc(O)c(O[C@@H]2O[C@H](CO)[C@@H](O)[C@H](O)[C@H]2O)c1` the “activity change, negative = cytotoxicity” value was -1.48% [at 38.5 µM] (inactive).
In the case of `C=C(C(=O)O)C1CC(O)C2(C)CCCC(=C)C2C1` (stereo unspecified), the “activity change, negative = cytotoxicity” value was -3.12% (inactive).
In the case of `CC1CCC2(C(=O)O)CCC3(C)C(=CCC4C5(C)CCC(OC(=O)/C=C/c6ccccc6)C(C)(C)C5CCC43C)C2C1C` (stereo unspecified), the “activity change, negative = cytotoxicity” value was 0.363% [at 25.3 µM] (inactive).
In the case of `C=C[C@H]1[C@H](O[C@@H]2O[C@H](CO)[C@@H](O)[C@H](O)[C@H]2O)OC=C(C(=O)OC)[C@H]1CC(=O)O`, the “activity change, negative = cytotoxicity” value was -0.698% [at 38.5 µM] (inactive).
With `CNC12CC3C[C@@](C)(C1)C[C@](C)(C3)C2` the “activity change, negative = cytotoxicity” value was 0.65% (inactive).
In the case of `COc1cccc2cc3c(c(O[C@@H]4O[C@H](CO[C@@H]5O[C@H](CO)[C@@H](O)[C@H](O)[C@H]5O)[C@@H](O)[C@H](O)[C@H]4O)c12)C(C)OC3=O` (stereo partly specified), the “activity change, negative = cytotoxicity” value was 6.2% [at 25.3 µM] (inactive).
In the case of `C/C(=C\CC[C@@H](C)[C@H]1CC(O)[C@@]2(C)C3CC[C@H]4C(C)(C)[C@@H](OC5OCC(O)C(O)C5OC5OC(CO)C(O)C(O)C5O)CC[C@@]45C[C@@]35CC(O)[C@]12C)C(=O)O` (stereo partly specified), the “activity change, negative = cytotoxicity” value was -16.3% [at 25.3 µM] (inactive).
For `Cc1ccc(NC(=O)C(=O)NC2CC(C)(C)NC(C)(C)C2)cc1`, the “activity change, negative = cytotoxicity” value was 2.51% (inactive).
`C=CC(C)(C)C12C=C(OC)C(=O)N3C(C(C)C)C(=O)NC31N(OC)c1ccccc12` (stereo unspecified) was tested, and the “activity change, negative = cytotoxicity” value was 2.7% [at 25.3 µM] (inactive).
`O=S(=O)(NC1CCC(c2cc(F)ccc2F)(S(=O)(=O)c2ccc(Cl)cc2)CC1)C(F)(F)F` (stereo unspecified) was tested, and the “activity change, negative = cytotoxicity” value was -0.723% (inactive).
`CC(C)=CCC[C@](C)(O[C@@H]1O[C@H](CO)[C@@H](O)[C@H](O)[C@H]1O)[C@H]1CC[C@]2(C)[C@@H]1[C@H](O)CC1[C@@]3(C)CC[C@H](O)C(C)(C)C3[C@@H](O[C@@H]3O[C@H](CO)[C@@H](O)[C@H](O)[C@H]3O[C@@H]3OC[C@@H](O)[C@H](O)[C@H]3O)C[C@]12C` (stereo partly specified) was tested, and the activity change, negative = cytotoxicity was -2.61% [at 11.6 µM] (inactive).
`CC(=O)OC1CC2(C)C3=CCC4(C)C5C(O)C(O)C(C(C)C)C5(C)CCC4(C)C3CCC2C(C)(C)C1OC1OC(CO)C(O)C(O)C1O` (stereo unspecified) was tested, and the “activity change, negative = cytotoxicity” value was -3.12% [at 25.3 µM] (inactive).
In the case of `CC1(C)CCCC2(C)C1CC(=O)C13CC(CCC12)C(O)(CO)C3` (stereo unspecified), the “activity change, negative = cytotoxicity” value was -0.55% [at 38.5 µM] (inactive).
With `CC1=CC(=O)C2(OC3OC(C)C(O)C(OC(=O)/C=C/c4ccccc4)C3O)C=COC(OC3OC(CO)C(O)C(O)C3O)C12` (stereo unspecified) the “activity change, negative = cytotoxicity” value was 16.3% [at 25.3 µM] (inactive).
With `C=C(CO)C12OC1C1(C)C(=CC2=O)C(O)C(O)CC1C` (stereo unspecified) the “activity change, negative = cytotoxicity” value was 2.86% (inactive).
With `O=C(CCc1ccccc1)N1CCC(O)(Cn2cnc3cc(Cl)ccc3c2=O)CC1` the “activity change, negative = cytotoxicity” value was -5.77% (inactive).
With `C=CC(C)(O)CC[C@H]1C(=C)CCC2[C@](C)(C(=O)O)CCC[C@@]21C` (stereo partly specified) the “activity change, negative = cytotoxicity” value was 8.29% [at 38.5 µM] (inactive).
With `C=C1[C@H](OC(C)=O)[C@H]2[C@@H](OC(C)=O)[C@](C)(OC(C)=O)C[C@]2(OC(C)=O)C(=O)[C@H](C)/C=C/C(C)(C)C(=O)[C@H](OC(=O)C(C)CC)[C@H]1OC(C)=O` (stereo partly specified) the “activity change, negative = cytotoxicity” value was -0.972% [at 25.3 µM] (inactive).
For `C=C(C(=O)O)C1CCC2(C)CCC(O)C(C)(O)C2C1` (stereo unspecified), the “activity change, negative = cytotoxicity” value was 14.6% (inactive).
With `C[C@@H]1O[C@@H](OC[C@H]2O[C@@H](OC(CCCCc3ccc(O)cc3)CCc3ccc(O)cc3)[C@H](O)[C@@H](O)[C@@H]2O)[C@H](O)[C@H](O)[C@H]1O` (stereo partly specified) the “activity change, negative = cytotoxicity” value was -6.76% [at 25.3 µM] (inactive).
With `COC(=O)c1ccc(OC(CO)C(O)c2ccc(O)c(OC)c2)c(OC)c1` (stereo unspecified) the “activity change, negative = cytotoxicity” value was -2.22% [at 38.5 µM] (inactive).
`C/C1=C\C[C@]2(C)C(=O)C(O)=C([C@H](C)CO)[C@H]2C/C=C(\C)[C@@H](O)CC/C(C)=C/CC1` was tested, and the “activity change, negative = cytotoxicity” value was 10.9% [at 38.5 µM] (inactive).
In the case of `C=C(C)C1CCC2(C(=O)O)CCC3(C(=O)O)C(CCC4C5(C)CCC(O)C(C)(C(=O)O)C5CCC43C)C12` (stereo unspecified), the “activity change, negative = cytotoxicity” value was -14.6% [at 25.3 µM] (inactive).
With `O=C(Nc1ccccc1-c1cn2c(CN3CCNCC3)csc2n1)c1ccc2ccccc2n1` the “activity change, negative = cytotoxicity” value was 5.08% (inactive).
In the case of `COc1c2c(c(CO)c3c1C(=O)OC3)OC1(C)CCC3(O)C(C)(C)OC(=O)CCC3(C)C1C2` (stereo unspecified), the “activity change, negative = cytotoxicity” value was -25.5% [at 25.3 µM] (inactive).
`CC(C)C(N)C(=O)OCCOCn1cnc2c(=O)[nH]c(N)nc21` (stereo unspecified) was tested, and the “activity change, negative = cytotoxicity” value was -0.0758% (inactive).
`O=C(Nc1ccc(S(=O)(=O)Nc2nccs2)cc1)C(c1ccccc1)c1ccccc1` was tested, and the “activity change, negative = cytotoxicity” value was 6.55% (inactive).
`CN=C(N)NCCCCC/C=C(/C)CC(C)C1OC(=O)C(C)C(O)/C=C/C(C)C(O)CC(O)C(C)C(O)CCC(C)C(O)CC2(O)OC(CC(OC(=O)CC(=O)O)CC(O)CC(O)C(C)C(O)/C(C)=C/CCC1C)CC(O)C2O` (stereo unspecified) was tested, and the activity change, negative = cytotoxicity was 10.1% [at 11.6 µM] (inactive).
With `CCOCCn1nc(CC)c2nc(N3CCC(C(=O)O)CC3)nc(Nc3cc(C)ccn3)c21` the “activity change, negative = cytotoxicity” value was -1.34% (inactive).
`CC1OC(OC2C(CO)OC(OCC3OC(OC(=O)C45CCC(C)(C)CC4C4=CCC6C7(C)CCC(OC8OC(CO)C(O)C(OC9OC(CO)C(O)C(O)C9O)C8O)C(C)(C)C7CCC6(C)C4(C)CC5)C(O)C(O)C3O)C(O)C2O)C(O)C(O)C1OC1OC(CO)C(O)C(O)C1O` (stereo unspecified) was tested, and the activity change, negative = cytotoxicity was 13.1% [at 6.55 µM] (inactive).
`O=c1[nH]ccc2cc(OC3CCNCC3)ccc12` was tested, and the “activity change, negative = cytotoxicity” value was 4.45% (inactive).
